Where two headings read alike, the source gives them in different places.

In article PMC11062922 (Nature Chemical Biology, 2023) one finds potency estimated from few doses data, which are given here for ten molecules.

Test [1] concerns PKN3. On the set-up: species or system human, MV4-11 + K-562 + COLO205 + SK-N-BE2 + OVCAR-8. The settings on record: read-out: apparent Kd, compound concentrations: 100 nM and 1000 nM (sheet 'Samples'), n = 1.
For test [2], the system named is RIPK2. On the set-up: species or system human, MV4-11 + K-562 + COLO205 + SK-N-BE2 + OVCAR-8. The settings on record: read-out: apparent Kd, compound concentrations: 100 nM and 1000 nM (sheet 'Samples'), n = 1.
Test [3] deals with PKN2. On the set-up: species or system human, MV4-11 + K-562 + COLO205 + SK-N-BE2 + OVCAR-8. The note with it: read-out: apparent Kd; compound concentrations:100 nM and 1000 nM (sheet 'Samples'); n = 1.
Test [4] deals with SLK. On the set-up: species or system human, MV4-11 + K-562 + COLO205 + SK-N-BE2 + OVCAR-8. The note with it: read-out: apparent Kd; compound concentrations:100 nM and 1000 nM (sheet 'Samples'); n = 1.
Test [5] has as its system ADCK3. The settings on record: read-out: apparent Kd, n = 1.
Test [6] concerns NQO1. The settings on record: read-out: apparent Kd, n = 1.
Test [7] relates to PIM3. The note with it: read-out: apparent Kd, n = 1.
The test system of test [8] is STK26. The settings on record: read-out: apparent Kd, n = 1.
The subject of test [9] is TESK1. The settings on record: read-out: apparent Kd, n = 1.
For test [10], the system named is TGFBR2. The note with it: read-out: apparent Kd, n = 1.
Test [11] relates to PRKD2. On the set-up: species or system human, MV4-11 + K-562 + COLO205 + SK-N-BE2 + OVCAR-8. The note with it: read-out: apparent Kd; compound concentrations:100 nM and 1000 nM (sheet 'Samples'); n = 1.
Where [12] appears, read: compound concentrations:100 nM and 1000 nM (sheet 'Lestaurtinib' of Supplementary Table 1),run:Lestaurtinib_02748_R2,Plate:MR024.
Where [13] appears, read: compound concentrations:100 nM and 1000 nM (sheet 'Lestaurtinib' of Supplementary Table 1),run:Lestaurtinib_02584_R3,Plate:MR017.

Consider `CCn1c(-c2nonc2N)nc2c(N3CCCC3)nccc21` [SB-744941], for which, in test [1] (CATDS: 1), the potency estimated from few doses is 2110 nM.

Turning to `CNC(=O)c1cncc(/C=C/c2c(Cl)cccc2Cl)c1` [GW445014X], the potency estimated from few doses in test [2] (CATDS: 1) is 773 nM.

As to `CCn1c(-c2nonc2N)nc2cnc(Oc3cccc(NC(=O)c4ccc(N(C)C)cc4)c3)cc21` [GSK248233A], the potency estimated from few doses in [3] was 1780 nM.

For the molecule `CC1=C(C(=O)Nc2cc3cn[nH]c3cc2F)C(c2ccc(C(F)(F)F)cc2)CC(=O)N1` (stereo not shown) [GSK429286A], in test [1] (CATDS: 0.172679408369589), the potency estimated from few doses was 1700 nM.

Take `CNC(=O)c1cncc(/C=C/c2ccccc2C)c1` [GW445015X]: the potency estimated from few doses in test [2] (CATDS: 1) was 795 nM.

For `c1ccc(Oc2ccc(Nc3ccnc4ccc(-c5ccccn5)cc34)cc2)cc1` [GW407034X], the potency estimated from few doses in [2] (CATDS: 0.62079920866718596) was 189 nM.

On to `CSc1ccc(NC2=C(c3ccccc3Cl)C(=O)NC2=O)cc1` [SB-342411], for which the potency estimated from few doses in test [4] was 1400 nM.

As for Lestaurtinib, the potency estimated from few doses in test [5] (compound concentrations:100 nM and 1000 nM (sheet 'Lestaurtinib' of Supplementary Table 1),run:Lestaurtinib_02364_R1,Plate:MR002) is 1630 nM; in test [5] (compound concentrations:100 nM and 1000 nM (sheet 'Lestaurtinib' of Supplementary Table 1),run:Lestaurtinib_02422_R1,Plate:MR006) it was 80.8 nM; in test [5] (compound concentrations:100 nM and 1000 nM (sheet 'Lestaurtinib' of Supplementary Table 1),run:Lestaurtinib_02437_R3,Plate:MR007), 474 nM; in [5] (compound concentrations:100 nM and 1000 nM (sheet 'Lestaurtinib' of Supplementary Table 1),run:Lestaurtinib_02572_R1,Plate:MR015), 1620 nM; in [6] (compound concentrations:100 nM and 1000 nM (sheet 'Lestaurtinib' of Supplementary Table 1),run:Lestaurtinib_02438_R3,Plate:MR008), 1600 nM; in test [6] (compound concentrations:100 nM and 1000 nM (sheet 'Lestaurtinib' of Supplementary Table 1),run:Lestaurtinib_02765_R1,Plate:MR026), 1440 nM. The potency estimated from few doses in test [6] (compound concentrations:100 nM and 1000 nM (sheet 'Lestaurtinib' of Supplementary Table 1),run:Lestaurtinib_03172_R1,Plate:MR031) is 1700 nM; in test [7] (compound concentrations:100 nM and 1000 nM (sheet 'Lestaurtinib' of Supplementary Table 1),run:Lestaurtinib_02748_R1,Plate:MR024), 611 nM; in test [7] (setting [12]), 656 nM; in test [7] (compound concentrations:100 nM and 1000 nM (sheet 'Lestaurtinib' of Supplementary Table 1),run:Lestaurtinib_02748_R3,Plate:MR024) it was 1430 nM; in test [7] (compound concentrations:100 nM and 1000 nM (sheet 'Lestaurtinib' of Supplementary Table 1),run:Lestaurtinib_02752_R2,Plate:MR025), 795 nM; in [7] (compound concentrations:100 nM and 1000 nM (sheet 'Lestaurtinib' of Supplementary Table 1),run:Lestaurtinib_03260_R2,Plate:MR033), 945 nM. The potency estimated from few doses is 1700 nM in test [8] (compound concentrations:100 nM and 1000 nM (sheet 'Lestaurtinib' of Supplementary Table 1),run:Lestaurtinib_02407_R1,Plate:MR005); 2250 nM in [8] (compound concentrations:100 nM and 1000 nM (sheet 'Lestaurtinib' of Supplementary Table 1),run:Lestaurtinib_02473_R3,Plate:MR010); 2350 nM in test [8] (setting [13]); 1960 nM in [9] (compound concentrations:100 nM and 1000 nM (sheet 'Lestaurtinib' of Supplementary Table 1),run:Lestaurtinib_02482_R3,Plate:MR011); 1310 nM in test [9] (compound concentrations:100 nM and 1000 nM (sheet 'Lestaurtinib' of Supplementary Table 1),run:Lestaurtinib_02487_R1,Plate:MR012); 1960 nM in [9] (setting [13]). In addition, the potency estimated from few doses was 994 nM in test [9] (setting [12]); 1570 nM in test [10] (compound concentrations:100 nM and 1000 nM (sheet 'Lestaurtinib' of Supplementary Table 1),run:Lestaurtinib_02443_R3,Plate:MR009); 2210 nM in test [10] (compound concentrations:100 nM and 1000 nM (sheet 'Lestaurtinib' of Supplementary Table 1),run:Lestaurtinib_03172_R3,Plate:MR031); 2120 nM in [10] (compound concentrations:100 nM and 1000 nM (sheet 'Lestaurtinib' of Supplementary Table 1),run:Lestaurtinib_03252_R2,Plate:MR032).

Take `Cc1cccc(-c2n[nH]cc2-c2ccc3ncccc3n2)n1` [GW786460X]: the potency estimated from few doses in test [11] is 465 nM.

For `O=C1NC(=O)C(c2ccccc2Cl)=C1Nc1cccc(Cl)c1` [SB-342409], in test [4], the potency estimated from few doses was 811 nM.
